# Only some compounds are listed: those with a hit (about 1.1% of all), similar ones and a draw of the others.
# RXFP1 antagonist: qHTS Assay for Antagonists of the Relaxin Receptor RXFP1. Relaxin receptor 1 (Homo sapiens), Q9HBX9. HEK293-RXFP1, relaxin-stimulated cAMP HTRF, 30 min; hits give low values. 350,000 tested, 0.59% active. activity change, negative = inhibition, % at 57.5 µM;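 active = activity change of -60% or lower, but not beyond a set lower limit; inconclusive = change between -60% and -40%, or beyond the set limit; inactive = change above -40%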; also: % is scaled to controls: 0 for no effect and ±100 for the full control effect
# gsp antagonist: qHTS for Antagonists of gsp, the Etiologic Mutation Responsible for Fibrous Dysplasia/McCune-Albright Syndrome: qHTS. Potency, µM (series often up to 76.9 µM), inactives show at the highest dose activity change, negative = inhibition, most hits filed as inhibitors. gsp-mutant cells, cAMP HTRF, 30 min. 340,000 tested, 0.4% active; calls by dose curve; cell line not stated here;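 also: intracellular cAMP measured with PDE inhibitor Ro 20-1724 present during compound exposure; potency is read from the fitted curve at half-maximal effect; % is scaled to controls: 0 for no effect and ±100 for the full control effect; nearly all actives have a fitted effect of over 65% in size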
#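 G418-selected cells were plated in DMEM/10% FBS for 16-24 h at 37C, then treated with compounds plus the PDE inhibitor […] (300 uM solution added) for 30 min at 37C. Intracellular cAMP was measured by HTRF after 30 min lysis at room temperature.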
# TRPV1 ag: HTS Assay for Compounds that Act as Agonists of the Vanilloid Receptor 1 | Transient receptor potential cation channel subfamily V member 1 (Homo sapiens), Q8NER1 | TRPV1-expressing cells, Fluo-8 calcium influx, agonist mode | activation, % at 8.33 µM | 320,000 tested, 0.19% active | AID 540275, 2011; in the data active = activation above about 80%; inconclusive = between about 30% and that limit; also: 0% is about no effect
# Target sequence (Q8NER1 whole entry, looked up): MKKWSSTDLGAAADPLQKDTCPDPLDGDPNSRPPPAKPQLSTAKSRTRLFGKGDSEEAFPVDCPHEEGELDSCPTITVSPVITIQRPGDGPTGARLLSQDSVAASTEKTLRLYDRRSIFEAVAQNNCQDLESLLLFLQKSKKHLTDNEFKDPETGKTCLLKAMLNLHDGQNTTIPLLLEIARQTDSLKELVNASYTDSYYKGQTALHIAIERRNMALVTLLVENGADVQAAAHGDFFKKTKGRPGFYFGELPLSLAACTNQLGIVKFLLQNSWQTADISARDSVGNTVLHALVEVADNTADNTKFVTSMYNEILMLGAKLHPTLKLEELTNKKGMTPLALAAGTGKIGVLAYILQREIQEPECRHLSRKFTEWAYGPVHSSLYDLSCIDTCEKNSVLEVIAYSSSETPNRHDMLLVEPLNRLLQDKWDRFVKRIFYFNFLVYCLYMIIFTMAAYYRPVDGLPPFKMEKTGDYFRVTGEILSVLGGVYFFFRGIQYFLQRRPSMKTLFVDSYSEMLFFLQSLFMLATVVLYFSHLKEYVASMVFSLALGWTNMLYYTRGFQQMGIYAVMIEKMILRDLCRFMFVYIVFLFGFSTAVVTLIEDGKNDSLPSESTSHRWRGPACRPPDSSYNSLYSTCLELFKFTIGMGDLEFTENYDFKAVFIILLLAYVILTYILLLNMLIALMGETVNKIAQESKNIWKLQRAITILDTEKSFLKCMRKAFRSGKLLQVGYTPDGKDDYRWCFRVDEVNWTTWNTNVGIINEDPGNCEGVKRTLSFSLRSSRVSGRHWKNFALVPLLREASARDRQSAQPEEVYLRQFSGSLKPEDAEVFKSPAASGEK
#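 Fluo-8 calcium influx in TRPV1-expressing cells, kinetic read (ex 480/em 520 nm). Compound added and read 3 min for agonist activity, followed by capsaicin at EC20 final and 2 min further read for enhancement.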
# RXFP1 agonist: qHTS Assay for Agonists of the Relaxin Receptor RXFP1; Relaxin receptor 1 (Homo sapiens), Q9HBX9; AID 2676, 2010; HEK293T-RXFP1 cAMP TR-FRET, 30 min; response scale: percent of porcine relaxin response, buffer zero; 370,000 tested, 0.3% active; Potency, µM (highest dose often 57.5 µM), for inactives: at the highest dose activation, hits mostly activators; active = well fitted activation curve with a large enough effect; inconclusive = small, poorly fitted or top-dose-only effect; also: potency is read from the fitted curve at half-maximal effect; % is scaled to controls: 0 for no effect and ±100 for the full control effect; nearly all actives have a fitted effect of over 60% in size
#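 HEK293 cells stably expressing RXFP1, treated 30 min at 37C with compounds plus PDE4 inhibitor Ro 20174; cAMP measured by HTRF TR-FRET. Normalized to buffer and 29 nM porcine relaxin; EC50 by Hill fit.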
# gsp agonist: qHTS for Agonist of gsp, the Etiologic Mutation Responsible for Fibrous Dysplasia/McCune-Albright Syndrome: qHTS; gsp mutant cells, cAMP HTRF, 30 min; Potency, µM (series often up to 76.9 µM), inactives show top-dose activation (cAMP increase), hits mostly activators; 340,000 tested, 0.13% active; AID 624287, 2012; active = well fitted activation curve with a large enough effect; inconclusive = small, poorly fitted or top-dose-only effect, or another doubt; inactive = no such curve, though single readings can be large or run the other way; cell line not stated here;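 also: phosphodiesterase inhibitor Ro 20-1724 added with compounds to block cAMP breakdown; potency is read from the fitted curve at half-maximal effect; nearly all actives have a fitted effect of over 60% in size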
#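 Cells in DMEM/10% FBS with G418 were pretreated with compounds in DMSO plus […] (300 uM stock) for 30 min at 37C. cAMP was measured by HTRF (cAMP-d2 plus anti-cAMP antibody-K) after 30 min at room temperature.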
# TRPV1 potentiator: HTS Assay for Compounds that Act as Potentiators of the Vanilloid Receptor 1 | 320,000 tested, 0.02% active | potentiation, % at 8.33 µM | TRPV1-expressing cells, Fluo-8 calcium influx, capsaicin EC20 potentiation | Transient receptor potential cation channel subfamily V member 1 (Homo sapiens), Q8NER1; in the data active = potentiation above about 80%; inconclusive = between about 30% and that limit; also: 0% is about no effect
#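 Cells expressing TRPV1 were dye-loaded with Fluo-8 and read kinetically: 10 s baseline, 3 min after compound (agonist portion), then 2 min after EC20 capsaicin (allosteric enhancer portion). Calcium-bound dye fluorescence at 480/520 nm.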
# * hit, by the source's call; ? = inconclusive; · = no result given; [ ] = remark or other dose.
SMILES,RXFP1 antagonist,gsp antagonist,TRPV1 ag,RXFP1 agonist,gsp agonist,TRPV1 potentiator
Cc1cccc(C)c1NC(=O)CN(C)CC(=O)Nc1ccc(C#N)c(Cl)c1,-17,8%,12,5%,?,2
COc1ccc(N2C(=O)/C(=C/C=C/c3ccccc3[N+](=O)[O-])C(=O)NC2=S)cc1,-77*,-6%,-6,1%,-4%[15.4 µM],12
CCCCCCCCC(=O)NCc1ccc(O)c(OC)c1,-30,4%,105*,-1%,·,4
COc1cccc2c1C(=O)c1c(O)c3c(c(O)c1C2=O)C[C@@](O)(C(=O)CO)CC3OC1CC(N2CCOC(OC)C2)C(O)C(C)O1 (stereo partly specified),-19,·,·,·,·,·
C[C@]12Cc3cn[nH]c3C[C@@H]1CC[C@@H]1[C@@H]2CC[C@@]2(C)[C@H]1CC[C@]2(C)O,-31,·,·,·,·,·
N#CC(C#N)=NNc1ccc(-n2ccc(C(F)(F)F)n2)cc1,?,32µM*,9,1%,?,18
Nc1c(C(=O)OC2CCCCC2)c2nc3ccccc3nc2n1CC1CCCO1 (stereo unspecified),-62*,?,22,2%,-29%,-3
O=C1C=CC(=O)C2C1C1(Cl)C(Cl)=C(Cl)C2(Cl)C1(Cl)Cl (stereo unspecified),-95*,-18%,·,·,-8%,·

# Assay outcomes (PubChem)
